PubChem BioAssay (Tox21)
Results filed as inconclusive are left out. Entries that show only a call come without a potency. A number with no mark means an inactive call. Activity calls are given as the source filed them. Unless noted, calls follow the shape of the dose curve; as a rule, active = well fitted curve in the direction sought with a large enough effect in the repeat runs; inconclusive = weak or mixed curves; inactive = no such curve, though single readings can be large; an effect the other way counts as inactive or inconclusive.

What was measured:
[1] = qHTS assay to identify small molecule antagonists of the estrogen related receptor (ERR) signaling pathway from Tox21 library - cell viability counter screen (AID 1224834); conditions: ERR reporter cells viability, CellTiter-Fluor, 17.5 h; series mostly up to 92.4 µM; also: nearly all actives have a fitted effect of over 30% in size
In short: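 Viability readout (CellTiter-Fluor fluorescence, 30 min at 37 C) multiplexed with the ERR assay; cells treated 17.5 h at 37 C with compounds delivered in DMSO.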

[2] = target: Luciferin 4-monooxygenase (Photinus pyralis) (UniProt P08659); assay: qHTS assay to identify small molecule inhibitors of firefly luciferase (AID 1224835); also: nearly all actives have a fitted effect of over 25% in size; conditions: purified P. pyralis luciferase, luminescence inhibition; series mostly up to 52.9 µM
Chain of Luciferin 4-monooxygenase (Photinus pyralis) (P08659 whole entry, looked up): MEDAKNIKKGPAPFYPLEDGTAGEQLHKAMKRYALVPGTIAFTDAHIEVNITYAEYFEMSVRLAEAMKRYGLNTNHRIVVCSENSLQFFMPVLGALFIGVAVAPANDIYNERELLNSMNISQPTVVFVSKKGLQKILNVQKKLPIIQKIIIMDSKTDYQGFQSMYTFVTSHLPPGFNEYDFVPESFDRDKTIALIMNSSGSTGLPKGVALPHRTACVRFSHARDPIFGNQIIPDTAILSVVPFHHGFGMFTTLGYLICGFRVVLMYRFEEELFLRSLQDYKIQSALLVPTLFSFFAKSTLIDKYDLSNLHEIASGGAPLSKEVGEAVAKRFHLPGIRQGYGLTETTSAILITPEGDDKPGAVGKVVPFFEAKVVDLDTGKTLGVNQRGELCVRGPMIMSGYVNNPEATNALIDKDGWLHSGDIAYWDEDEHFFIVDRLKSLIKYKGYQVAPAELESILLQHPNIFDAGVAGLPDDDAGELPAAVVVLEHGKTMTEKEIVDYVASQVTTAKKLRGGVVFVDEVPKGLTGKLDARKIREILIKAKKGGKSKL
In short: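 Quantitative HTS format; KM concentrations of both substrates. Purified P. pyralis FLuc activity quantified from luminescence images.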

[3] = target: Nuclear receptor subfamily 1 group I member 3 (Homo sapiens) (UniProt Q14994); assay: qHTS assay to identify small molecule antagonists of the constitutive androstane receptor (CAR) signaling pathway (AID 1224838); conditions: HepG2-CYP2B6-hCAR luciferase, CITCO-stimulated, 24 h; series mostly up to 92.4 µM;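 also: HepG2 cells stably expressing hCAR with CYP2B6 luciferase reporter stimulated by CITCO; nearly all actives have a fitted effect of over 40% in size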
Chain of Nuclear receptor subfamily 1 group I member 3 (Homo sapiens) (Q14994 whole entry, looked up): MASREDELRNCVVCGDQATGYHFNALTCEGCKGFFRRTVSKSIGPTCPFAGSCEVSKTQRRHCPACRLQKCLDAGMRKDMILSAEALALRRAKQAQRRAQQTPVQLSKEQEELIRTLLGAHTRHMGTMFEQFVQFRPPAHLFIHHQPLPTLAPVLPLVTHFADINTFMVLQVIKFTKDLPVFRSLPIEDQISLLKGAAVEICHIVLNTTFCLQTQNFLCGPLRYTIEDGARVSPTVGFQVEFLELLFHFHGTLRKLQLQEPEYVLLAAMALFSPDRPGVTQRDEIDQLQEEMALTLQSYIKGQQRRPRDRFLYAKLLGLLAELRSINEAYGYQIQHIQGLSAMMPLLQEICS
In short: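 Quantitative HTS in double-stable HepG2-CYP2B6-hCAR cells. After 4 h plating, cells get compound (15 concentrations) and CITCO at 50 nM final, incubate 24 h at 37 C, then ONE-Glo luminescence is read.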

[4] = target: Nuclear receptor subfamily 1 group I member 3 (Homo sapiens) (UniProt Q14994); assay: qHTS assay to identify small molecule agonists of the constitutive androstane receptor (CAR) signaling pathway (AID 1224839); conditions: HepG2 hCAR CYP2B6-luciferase, agonist mode, 24 h; series mostly up to 92.4 µM; also: nearly all actives have a fitted effect of over 15% in size;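 as to activation: HepG2 cells stably carrying human CAR and a CYP2B6 luciferase reporter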
In short: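 Luminescent ONE-Glo read-out after 24 hr, 37 C exposure of double-stable HepG2-CYP2B6-hCAR reporter cells to a 15-point compound series, in the presence of 0.75 uM PK11195 (final).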

[5] = qHTS assay to identify small molecule antagonists of the constitutive androstane receptor (CAR) signaling pathway - cell viability counter screen (AID 1224837); conditions: HepG2-CYP2B6-hCAR viability, CellTiter-Fluor, 23 h, co-treated with 50 nM CITCO; series mostly up to 92.4 µM; also: nearly all actives have a fitted effect of over 45% in size
In short: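 Fluorescence from CellTiter-Fluor served as the viability signal. Human hepatoma HepG2 cells stably bearing hCAR and CYP2B6-2.2kb received compound plus CITCO (50 nM final) for 23 hr.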

[6] = qHTS assay to identify small molecule antagonists of the estrogen related receptor signaling pathway with the pleiotropic PPARgamma coactivator (PGC) from Tox21 10K library - cell viability counter screen (AID 1224840; active = well fitted cell-killing curve with a large enough effect in the repeat runs, not every such curve was filed as active; also: nearly all actives have a fitted effect of over 40% in size); conditions: PGC/ERR reporter cells viability, CellTiter-Fluor, 17.5 h; series mostly up to 92.4 µM
In short: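 Compounds in DMSO, alongside positive and negative controls, were pinned onto PGC/ERR cells (2,000 per well). Exposure lasted 17.5 hours at 37 C, followed by a 30-minute CellTiter-Fluor incubation and fluorescence reading.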

[7] = qHTS assay to identify small molecule antagonists of the estrogen related receptor signaling pathway with the pleiotropic PPARgamma coactivator (PGC) from Tox21 10K library (AID 1224841; call rule not given here; also: actives are mostly falling curves and most rising ones were filed inactive; nearly all actives have a fitted effect of over 50% in size); conditions: PGC/ERR reporter cell line, ONE-Glo luciferase, 18 h; series mostly up to 92.4 µM
In short: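 Compound exposure ran 18 hours at 37 C in PGC/ERR cells (2,000/well) that had first rested 6 hours in a 37 C/5% CO2 incubator. Luciferase activity was then detected with One-Glo after a 30-minute room-temperature step.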

[8] = qHTS assay to identify small molecule agonists of the estrogen related receptor signaling pathway with the pleiotropic PPARgamma coactivator (PGC) from Tox21 10K library (AID 1224842); conditions: PGC/ERR reporter cell line, luciferase ONE-Glo, 18 h; series mostly up to 92.4 µM; also: nearly all actives have a fitted effect of over 15% in size
In short: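 PGC/ERR reporter cells (NTP line) were seeded 2,000 per well, rested 6 h at 37 C/5% CO2, then pin-dosed with compounds in DMSO for 18 h at 37 C; luciferase read by One-Glo luminescence after 30 min at room temperature.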

[9] = qHTS assay to identify small molecule agonists of the constitutive androstane receptor (CAR) signaling pathway - cell viability counter screen (AID 1224836); conditions: HepG2-CYP2B6-hCAR viability, CellTiter-Fluor, 23 h, PK11195 added to every well; series mostly up to 92.4 µM; also: nearly all actives have a fitted effect of over 45% in size
In short: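 Cell viability multiplexed with the CAR agonist screen: CellTiter-Fluor fluorescence after 23 hr at 37 C. HepG2-CYP2B6-hCAR cells got compounds at 15 concentrations with PK11195 at 0.75 uM final.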
Potency is read from the fitted curve at half-maximal effect.

Compound	Potency [1]	Potency [2]	Potency [3]	activation [4]	Potency [5]	Potency [6]	Potency [7]	Potency [8]	Potency [9]	Potency [4]
Cc1cc(=O)c2c(O)c3c(O)cc(=O)c4c3c3c(cc(O)c1c23)C(C)(C)C=4O	1.46 µM (active)	inactive	2.59 µM (active)	-14.4% [at 19 µM]	–	–	–	–	–	–
CC(=O)NC1(c2cccc(F)c2)CCN(CC[C@@]2(c3ccc(Cl)c(Cl)c3)CN(c3ccccc3)C(=O)CO2)CC1	54.6 µM (active)	inactive	–	–	54.6 µM (active)	43.4 µM (active)	–	–	–	–
CC(C)c1nc(CN(C)C(=O)N[C@H](C(=O)N[C@@H](Cc2ccccc2)C[C@H](O)[C@H](Cc2ccccc2)NC(=O)OCc2cncs2)C(C)C)cs1	13.3 µM (active)	inactive	inactive	–	–	–	23.7 µM (active)	inactive	–	–
CC(C)C(O)(c1ccc(OC(F)(F)F)cc1)c1cncnc1 (stereo unspecified)	inactive	–	inactive	–	inactive	inactive	–	–	inactive	inactive
COc1cc(Nc2c(C#N)cnc3cc(OCCCN4CCN(C)CC4)c(OC)cc23)c(Cl)cc1Cl	9.44 µM (active)	inactive	–	–	–	inactive	–	–	inactive	–
C[C@@H](O)[C@H]1C(=O)N2C(C(=O)O)=C([C@H]3CCCO3)S[C@H]12	inactive	inactive	–	–	inactive	inactive	–	–	inactive	–
O=C(CCCN1CC=C(n2c(=O)[nH]c3ccccc32)CC1)c1ccc(F)cc1	33.5 µM (active)	inactive	inactive	–	–	inactive	–	–	inactive	inactive
C[C@@H](O[C@H]1OCCN(Cc2n[nH]c(=O)[nH]2)[C@H]1c1ccc(F)cc1)c1cc(C(F)(F)F)cc(C(F)(F)F)c1	26.6 µM (active)	inactive	–	–	inactive	–	–	inactive	–	–
O=C(O)CCC(=O)C(=O)O	inactive	inactive	–	–	inactive	inactive	–	–	inactive	–
Brc1cc2ccccc2c2ccccc12	inactive	inactive	–	–	–	–	61.6 µM (active)	inactive	–	–
C=Cc1ccc(S(=O)(=O)O)cc1	inactive	20 µM (active)	–	–	inactive	inactive	–	inactive	inactive	–
CN1CCCC(CC2c3ccccc3Sc3ccccc32)C1 (stereo unspecified)	26.6 µM (active)	inactive	–	–	inactive	–	inactive	–	–	inactive
CCOC(=O)c1ccc(I)cc1	inactive	50.7 µM (active)	–	–	inactive	inactive	inactive	4.9 µM (active)	inactive	–
CN1C(=O)N(c2ccccc2Br)Cc2cnc(Nc3ccc4c(c3)OCC(CO)O4)nc21 (stereo unspecified)	27.3 µM (active)	20 µM (active)	–	–	–	21.7 µM (active)	–	inactive	30.6 µM (active)	–
CC1=C(CC=O)C(C)(C)CCC1	inactive	inactive	–	–	inactive	inactive	–	–	inactive	–
O=C1NC(=O)c2cc([N+](=O)[O-])ccc21	inactive	inactive	–	–	inactive	inactive	–	–	inactive	–
O=C1C(=O)c2ccccc2C(O)=C1C1CCC(c2ccc(Cl)cc2)CC1 (stereo unspecified)	inactive	inactive	–	–	–	inactive	–	inactive	–	–
CC1CC(OC(=O)C(O)c2ccccc2)CC(C)(C)N1C (stereo unspecified)	inactive	inactive	–	–	inactive	inactive	inactive	inactive	inactive	–
CC1(C)S[C@@H]2[C@H](NC(=O)C(c3ccccc3)S(=O)(=O)O)C(=O)N2[C@H]1C(=O)O (stereo partly specified)	inactive	inactive	–	–	inactive	inactive	–	–	inactive	–
CC[N+](CC)(CCNC(=O)C(=O)NCC[N+](CC)(CC)Cc1ccccc1Cl)Cc1ccccc1Cl	inactive	inactive	–	–	inactive	inactive	–	inactive	inactive	–

Compound	Potency [1]	Potency [2]	Potency [3]	activation [4]	Potency [5]	Potency [6]	Potency [7]	Potency [8]	Potency [9]	Potency [4]
O[C@@H]1CO[C@H]2[C@@H]1OC[C@@H]2O	inactive	inactive	–	–	inactive	inactive	–	–	inactive	–
CCn1cc(C(=O)O)c(=O)c2cc(F)c(N3CCNCC3)cc21	inactive	inactive	–	–	inactive	inactive	–	–	inactive	–
COC(=O)CS	inactive	inactive	–	–	inactive	inactive	–	–	inactive	–
COc1cc(C(=O)NC2CCN(C)CC2)ccc1Nc1ncc2c(n1)N(C1CCCC1)CC(F)(F)C(=O)N2C	31.5 µM (active)	inactive	8.88 µM (active)	–	–	35.3 µM (active)	inactive	2.5 µM (active)	–	inactive
CCCCCCCCCCC(=O)O	inactive	57.1 µM (active)	–	–	inactive	inactive	–	–	inactive	–
C[C@]1(Cn2ccnn2)[C@H](C(=O)O)N2C(=O)C[C@H]2S1(=O)=O	inactive	inactive	–	–	inactive	inactive	–	–	inactive	–
CCC1CO1 (stereo unspecified)	inactive	inactive	–	–	inactive	inactive	–	–	inactive	–
CCOc1ccccc1O[C@H](c1ccccc1)[C@H]1CNCCO1	inactive	inactive	–	–	inactive	inactive	–	–	inactive	–
O=c1[nH]c2ccc(Cl)cc2o1	inactive	inactive	–	–	inactive	inactive	inactive	inactive	inactive	–
Cc1c(C)c2c(c(C)c1OC(=O)CCC(=O)OCCO)CC[C@@](C)(CCC[C@H](C)CCC[C@H](C)CCCC(C)C)O2	inactive	inactive	inactive	–	–	–	21.1 µM (active)	inactive	–	inactive
CC1(CN2CCC(n3c(=O)[nH]c4ccccc43)CC2)OCc2ccccc2-n2cccc21 (stereo unspecified)	23.7 µM (active)	inactive	inactive	–	–	–	–	–	–	–
CCCCCC[C@@H](O)C/C=C\CCCCCCCC(=O)OCC(O)CO (stereo partly specified)	inactive	inactive	–	–	inactive	inactive	inactive	inactive	inactive	–
CN1C(C(=O)Nc2ccccn2)=C(O)c2sccc2S1(=O)=O	inactive	–	inactive	–	inactive	inactive	–	–	inactive	inactive
CCOC(=O)c1ccc(O)c(O)c1	inactive	inactive	inactive	–	inactive	inactive	–	–	–	–
O=C1c2ccccc2C(=O)N1CCc1noc(-c2ccc(CN3CCCCCC3)s2)n1	49.9 µM (active)	inactive	inactive	–	inactive	–	–	–	–	inactive
C[C@@H](CN(C)C)CN1c2ccccc2Sc2ccccc21	26.6 µM (active)	inactive	inactive	–	–	inactive	inactive	inactive	–	–
CO[C@]1(NC(=O)CSC(F)F)C(=O)N2C(C(=O)O)=C(CSc3nnnn3CCO)CO[C@H]21	inactive	inactive	–	–	inactive	inactive	–	–	inactive	–
O=C(/C=C/c1ccc(O)c(O)c1)O[C@@H]1C[C@@](OC(=O)/C=C/c2ccc(O)c(O)c2)(C(=O)O)C[C@@H](O)[C@@H]1O	inactive	inactive	–	–	inactive	inactive	–	–	inactive	–
CCOC(=O)/C=C/C(=O)OCC	inactive	inactive	–	–	inactive	inactive	inactive	inactive	inactive	–
Oc1cc2c(cc1O)[C@H]1c3ccc(O)c(O)c3OC[C@@]1(O)C2	39 µM (active)	32.1 µM (active)	49.2 µM (active)	–	–	27.6 µM (active)	34.8 µM (active)	inactive	49.2 µM (active)	inactive

Compound	Potency [1]	Potency [2]	Potency [3]	activation [4]	Potency [5]	Potency [6]	Potency [7]	Potency [8]	Potency [9]	Potency [4]
CCCCCCCCCI	inactive	–	inactive	–	inactive	inactive	–	8.79 µM (active)	inactive	inactive
O=C1Cc2ccccc2N1c1c(Cl)cccc1Cl	–	inactive	inactive	–	inactive	inactive	inactive	inactive	inactive	30.6 µM (active)
CCOC(=O)c1ccc(OCCN2C[C@H](O)[C@@H](O)[C@H](O)[C@H]2CO)cc1	–	inactive	inactive	–	inactive	inactive	–	–	inactive	inactive
Oc1cccc(Nc2ccccc2)c1	–	37.1 µM (active)	inactive	–	inactive	inactive	–	–	inactive	–
C=CC(C)(CCC=C(C)C)OC(=O)CC(C)C (stereo unspecified)	–	inactive	inactive	–	inactive	inactive	–	–	inactive	inactive
CC1CC(C)C(=O)C1=O (stereo unspecified)	–	inactive	inactive	–	inactive	inactive	–	–	inactive	inactive
O=C=Nc1ccc(Cl)c(Cl)c1	inactive	–	inactive	–	inactive	inactive	inactive	inactive	inactive	inactive
C/C=C\C/C=C/CCCCCCCCOC(C)=O	–	inactive	inactive	–	inactive	inactive	–	inactive	inactive	inactive
O=c1[nH]ncc2ccccc12	–	inactive	inactive	–	inactive	inactive	–	–	inactive	inactive
CC1=Nc2ccc3ccccc3c2C1(C)C	inactive	–	–	–	–	inactive	–	inactive	inactive	–
Nc1cccc2c1CN(C1CCC(=O)NC1=O)C2=O (stereo unspecified)	–	inactive	inactive	–	inactive	inactive	–	–	inactive	inactive
C=CCc1ccccc1OCC(O)CNC(C)C (stereo unspecified)	–	inactive	inactive	–	inactive	inactive	–	–	inactive	inactive
CC(C)Nc1cccnc1N1CCN(C(=O)c2cc3cc(NS(C)(=O)=O)ccc3[nH]2)CC1	–	inactive	inactive	–	inactive	inactive	inactive	inactive	inactive	inactive
CNC(=O)c1cnn(-c2nc(N)c3ncn([C@@H]4O[C@H](CO)[C@@H](O)[C@H]4O)c3n2)c1	–	inactive	inactive	–	inactive	inactive	–	–	inactive	inactive
CCC(=O)C1CC(C(C)C)CC=C1C (stereo unspecified)	–	inactive	inactive	–	inactive	inactive	inactive	inactive	inactive	inactive
c1cc(N(CC2CO2)CC2CO2)ccc1Cc1ccc(N(CC2CO2)CC2CO2)cc1 (stereo unspecified)	43.3 µM (active)	–	–	–	54.5 µM (active)	30.6 µM (active)	27.3 µM (active)	inactive	–	inactive
CC1(C)[C@H](C(=O)O)N2C(=O)C[C@H]2S1(=O)=O	–	inactive	inactive	–	inactive	inactive	inactive	inactive	inactive	inactive
COC(=O)CCS	–	inactive	inactive	–	inactive	inactive	–	–	inactive	inactive
